# PubChem BioAssay
# Activity calls are given as the source filed them. The rule behind the calls is not given here.
# Assay: inhibition of Brca1/Bard1 split-luciferase complementation, confirmation, counter-screen for Mdm2/MdmX interaction inhibitor project, luminescence, single concentration (AID 504668)
# Details: Brca1/Bard1 bimolecular luciferase complementation counterscreen, at 8 µM, hits give high values
row,SMILES,inhibition
1,CCCC(=O)NC(NC(=S)Nc1ccc(N=Nc2ccccc2)cc1)C(Cl)(Cl)Cl (stereo not given),32.4% (active)
2,COC(=O)[C@@H]1[C@@H](C#N)C2(c3ccccc3-c3ccccc32)N(c2ccc(Cl)cc2)N1C#N,32.8% (active)
3,Oc1ccc(N=Nc2ccc3c(c2)OCCO3)c2ncccc12,26.2% (active)
4,C[n+]1c2n(c3ccccc31)N=C(c1ccc(-c3ccccc3)cc1)CS2,25.5% (active)
5,Cc1sc2ncnc(N3CCC(C(=O)Nc4ccccc4C(C)(C)C)CC3)c2c1C,27.8% (active)
6,O=C(N/N=C/c1cc([N+](=O)[O-])ccc1N1CCNCC1)c1ccc([N+](=O)[O-])cc1,32.1% (active)
7,CCc1ccc2[nH]c3nc(N/N=C/c4ccc(O)cc4O)nnc3c2c1,29.3% (active)
8,COc1ccc(C(=O)Nc2nc3c(s2)CCCC3)cc1S(=O)(=O)N1CCCc2ccccc21,23.4% (active)
9,Oc1ccc2ccccc2c1N=Nc1ccccn1,28% (active)
10,COc1cccc(-c2nnc(NC(=O)c3ccc(S(=O)(=O)N(CC(C)C)CC(C)C)cc3)o2)c1,24.3% (active)
11,O=C(/C=C/c1ccc2ccccc2n1)N1CCN(S(=O)(=O)c2ccc(F)cc2)CC1,35.1% (active)
12,CC1=NN(c2ccccc2)C(=O)/C1=C\C=C\c1ccccc1,28.9% (active)
13,CCOC(=O)/C=C/C(=O)Nc1ccc(Oc2ccccc2)cc1,24.1% (active)
14,CCCCCCCCn1c2c(c(=N)c3ccccc31)CCC2,27.2% (active)
15,Brc1cc(Br)c2ncnc(N3CCCCC3)c2c1,27.7% (active)
16,COc1cc(/C=C2\SC(=Nc3ccc(O)cc3)NC2=O)cc(OC)c1OC,28.2% (active)
17,COc1ccc(C(=O)C(CN2CCCC2)c2ccccc2)cc1 (stereo not given),27.6% (active)
18,COc1ccc2[nH]c3c(N4CCC(O)(c5cccc(C(F)(F)F)c5)CC4)ncnc3c2c1,32.1% (active)
19,S=C(NNc1ccc2ccccc2c1)NC1CCCCC1,34.4% (active)
20,CCC(=O)NC(c1ccccc1OC)c1ccc2cccnc2c1O (stereo not given),32.5% (active)

row,SMILES,inhibition
1,CN1CCN(C(=O)CCCN2C(=O)/C(=C/c3cccc(Br)c3)SC2=S)CC1,29.2% (active)
2,C=CC[n+]1c(/C=C2\C=Cc3cc(C)ccc3N2CC)ccc2ccccc21,28.5% (active)
3,CCOc1ccccc1CNC(=O)c1cc2oc3ccccc3c2n1C,26.3% (active)
4,COc1cc2c(ccc3cc(OC)c(OC)c(O)c32)cc1O,31.4% (active)
5,COc1ccc(OC)c2sc(NC(=O)CCS(=O)(=O)c3ccccc3)nc12,23.8% (active)
6,CC(Oc1ccc(F)cc1)C(=O)Nc1nc(-c2ccccn2)cs1 (stereo not given),35.6% (active)
7,O=C(CSCC(=O)Nc1ccccc1)N/N=C/c1c(O)ccc2ccccc12,28.3% (active)
8,C/C(=N\Nc1nc(-c2ccccn2)nc2ccccc12)c1ccc(F)cc1,34.4% (active)
9,COc1cc([N+](=O)[O-])cc(/C=N/NC(=O)c2ccc(NC(=O)c3ccc(C)cc3)cc2)c1O,33.2% (active)
10,Cn1c(=O)c(C#N)c(-c2ccc(F)cc2)c2cc(C(=O)c3cc(Cl)cc(Cl)c3O)cnc21,29.6% (active)
11,CC(=O)c1ccc(Sc2nnnn2-c2ccccc2)c([N+](=O)[O-])c1,30.1% (active)
12,CCc1ccc(NC(=O)[C@H](Cc2c[nH]c3ccccc23)NC(=O)[C@@H]2Cc3ccccc3CN2)cc1,24.1% (active)
13,Cn1nnnc1Sc1ncnc2scc(-c3cccc(S(C)(=O)=O)c3)c12,27.4% (active)
14,COc1ccc([C@@H]2[C@@H]3C(=O)N(C(C)(C)C)C(=O)[C@@H]3[C@]3(Cc4ccccc4)C(=O)N(c4ccc(C(F)(F)F)cc4)C(=O)N23)cc1,27.8% (active)
15,CC(C)(C)N1C(=O)[C@H]2[C@@H](c3ccc(Br)cc3)N3C(=O)N(c4ccc(Br)cc4)C(=O)[C@@]3(Cc3ccccc3)[C@H]2C1=O,35.6% (active)
16,COc1ccc(O)c(/C=N/NC(=O)c2ccc(CSc3nc(C)cc(C)n3)cc2)c1,30.7% (active)
17,O=C(c1ccc(S(=O)(=O)c2ccccc2Cl)c([N+](=O)[O-])c1)N1CCN(Cc2ccccc2)CC1,29.6% (active)
18,CCOc1ccccc1Nc1nnc(SC(C)C(=O)Nc2nc(-c3ccccc3)cs2)s1 (stereo not given),35.2% (active)
19,CC(=O)O[C@@H]1C[C@H]2C(C)(C)C(=O)C=C[C@]2(C)[C@H]2CC[C@@]3(C)[C@H](c4ccoc4)OC(=O)[C@H]4O[C@]43[C@@]21C,33.8% (active)
20,CN(CC1CCCO1)S(=O)(=O)c1ccc(C(=O)Nc2nc(-c3ccccn3)cs2)cc1 (stereo not given),27.4% (active)
